HTT aggregate: qHTS Multiplex Assay to Identify Dual Action Probes in a Cell Model of Huntington: Aggregate Formation (GFP); PC12 HttQ103-GFP aggregates, Acumen cytometry, 40 h; AID 1688, 2009; hit rate 1.1% among 220,000; Potency, µM (top dose mostly 46.1 µM), inactives show at the top dose activity change, negative = inhibition, actives largely listed as inhibitors; also: % is scaled to controls: 0 for no effect and ±100 for the full control effect; nearly all actives have a fitted effect of over 60% in size
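Ecdysone-promoter PC12 model expressing HTT exon 1 Q103 fused to GFP, induced by tebufenozide at 100 nM final. Compounds titrated; aggregates sized 1–25 µm scored on a 488 nm laser cytometer.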
LMNA splice mod: qHTS Assay for Modulators of Lamin A Splicing. HeLa LMNA splicing GFP/RFP minigene ratio, 48 h. Potency, µM (top dose mostly 46.1 µM), for the others: at the top dose ratio change, negative = inhibition, actives largely listed as inhibitors. hit rate 0.01% among 200,000; active = well fitted inhibition curve with a large enough effect in the signal ratio, with a control signal flat, not every such curve was filed as active; inconclusive = small, poorly fitted or top-dose-only effect, or effect the other way, or a change in a side signal; the % refers to the signal ratio; also: % is scaled to controls: 0 for no effect and ±100 for the full control effect
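S3 HeLa cells stably expressing lamin A-EGFP splicing minigene plus DsRed2, 600 cells/well, 48 h compound exposure at 37C. Laser-scanning cytometry; analysed as GFP (500-530 nm)/RFP (575-640 nm) total intensity ratio; 0.5% DMSO vehicle.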
ALDH1A1 block: qHTS Assay for Inhibitors of Aldehyde Dehydrogenase 1 (ALDH1A1). AID 1030, 2008. Potency, µM (doses to about 75.3 µM), without a hit: at the top dose activity, negative = inhibition, hits mostly inhibitors. hit rate 7.3% among 220,000. Purified ALDH1A1, NADH fluorescence, propionaldehyde substrate; active = well fitted inhibition curve with a large enough effect, not every such curve was filed as active; inconclusive = small, poorly fitted or top-dose-only effect, or another doubt; inactive = no such curve, though single readings can be large or run the other way;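 also: plate controls were no enzyme wells and a reference inhibitor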
Target sequence (P00352 whole entry, looked up): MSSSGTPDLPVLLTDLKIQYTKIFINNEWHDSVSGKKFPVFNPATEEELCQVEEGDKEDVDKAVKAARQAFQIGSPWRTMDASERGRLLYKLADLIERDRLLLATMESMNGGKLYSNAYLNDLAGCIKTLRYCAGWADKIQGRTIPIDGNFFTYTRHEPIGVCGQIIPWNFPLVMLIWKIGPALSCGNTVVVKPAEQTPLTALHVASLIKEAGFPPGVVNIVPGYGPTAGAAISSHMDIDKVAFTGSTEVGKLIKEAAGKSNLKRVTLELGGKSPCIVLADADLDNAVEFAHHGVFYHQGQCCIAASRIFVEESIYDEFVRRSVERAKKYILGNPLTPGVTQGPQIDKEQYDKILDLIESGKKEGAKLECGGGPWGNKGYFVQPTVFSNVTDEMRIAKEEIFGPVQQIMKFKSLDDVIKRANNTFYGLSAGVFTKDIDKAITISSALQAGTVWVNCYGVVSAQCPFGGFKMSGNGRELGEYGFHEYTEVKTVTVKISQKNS
KinaseGlo FLuc: Counterscreen for Luciferase (Kinase-Glo TM) Inhibition. Potency, µM (highest dose often 38.3 µM), inactives show at the highest dose activity change, negative = inhibition, usual class: inhibitors. Kinase-Glo luciferase, ATP luminescence, 8 min. hit rate 0.28% among 200,000. Luciferin 4-monooxygenase (Photuris pensylvanica), Q27757; also: % is scaled to controls: 0 for no effect and ±100 for the full control effect; nearly all actives have a fitted effect of over 60% in size
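Kinase-Glo luciferase light output from ATP and luciferin was measured with 10 uM ATP, within the enzyme's linear range. Buffer: 50 mM imidazole pH 7.2, 50 mM KCl, 7 mM MgCl2, 0.01% Tween 20, 0.05% BSA; luminescence read after 8 min at ambient temperature.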
HPGD inh: qHTS Assay for Inhibitors of HPGD (15-Hydroxyprostaglandin Dehydrogenase) | 15-hydroxyprostaglandin dehydrogenase [NAD(+)] (Homo sapiens), P15428 | purified HPGD, NADH fluorescence kinetic, PGE2 substrate | Potency, µM, without a hit: top-dose activity change, negative = inhibition, most hits filed as inhibitors | hit rate 4.3% among 150,000; active = well fitted inhibition curve with a large enough effect, not every such curve was filed as active; inconclusive = small, poorly fitted or top-dose-only effect, or another doubt; inactive = no such curve, though single readings can be large or run the other way; also: % is scaled to controls: 0 for no effect and ±100 for the full control effect
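20 nM HPGD preincubated 15 min at room temperature with compound in 50 mM Tris-HCl pH 8, 0.01% Tween 20. Started with 1 mM NAD+ and 30 uM prostaglandin E2; NADH fluorescence (360/450 nm) read 5 times over 30-s intervals, last minus first.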
HTT cytoprotect: qHTS Multiplex Assay to Identify Dual Action Probes in a Cell Model of Huntington: Cytoprotection (ATP); PC12 HTT-Q103 induced, cytoprotection, ATP luminescence, 40 h; Potency, µM (titrated, usually from 56.4 µM), for the others: cytoprotection (ATP increase), hits mostly activators; hit rate 0.14% among 230,000; AID 1471, 2008; also: % of control where 0% means no effect; nearly all actives have a fitted effect of over 45% in size
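Compounds added alongside 100 nM tebufenozide, which induces toxic Q103 huntingtin exon 1-GFP in stable PC12 cells; surviving cells quantified by luminescent ATP measurement. Medium: phenol red-free DMEM, 5% equine and 5% calf serum.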
Active calls of the source: *; ? = inconclusive; / = no result shown; ! = repeats disagree; [ ] = another dose, or the depositor's remark. Sampled rows, rich in hits. Any-hit rate of the full collection: about 9%. Unless noted, calls follow the shape of the dose curve; as a rule, active = well fitted curve in the direction sought with a large enough effect; inconclusive = small, poorly fitted or top-dose-only effect, or another doubt; inactive = no such curve, though single readings can be large; an effect the other way counts as inactive or inconclusive. Potency is read from the fitted curve at half-maximal effect.

SMILES	HTT aggregate	LMNA splice mod	ALDH1A1 block	KinaseGlo FLuc	HPGD inh	HTT cytoprotect
CCN(CC)C(=O)c1ccc(NC(=O)Cn2nc(C)c3ccccc3c2=O)cc1	12%	-8%	?	-2%	10µM*	27%
CCCN1CCC2(CC1)NC(CO)(CO)CO2	-11%	-4%	2%	-2%	-8%	-3%[10 µM]
COc1cc(CC2C(=O)N(C)C(=O)N(C)C2=O)ccc1OCc1ccccc1	6%	3%	?	-1%	-11%	-17%
Cc1[nH]n(-c2ccccc2)c(=O)c1C(c1ccc([N+](=O)[O-])cc1)c1c(C)[nH]n(-c2ccccc2)c1=O	-7%	?	13µM*	-7%	28µM*	-13%[10 µM]
Nc1c2c(nc3sc4c(c13)CCCCC4)CCCC2	?	?	?	-12%	-17%	-3%[10 µM]
Cc1ccc(-c2nn(C)c(=O)c3ccccc23)cc1CNC(=O)/C=C/c1ccccc1	?	?	22µM*	-3%	?	-68%
O=C=NC1CCCCC1	/	/	28µM*!	/	-4%	-8%
O=C(c1ccc(N2CCCCCC2)c([N+](=O)[O-])c1)N1CCC2(CC1)OCCO2	-9%	13%[46 µM]	11µM*	3%	/	?
CCOC(=O)c1ccc(NC(=O)C2C3C=CC(O3)C2C(=O)O)cc1 (stereo not drawn)	0%	27%	10µM*	11%	-9%	30%
NS(=O)(=O)c1ccc(-c2ccc([As](=O)(O)O)cc2)cc1	/	/	4%[13.5 µM]	-3%[7.66 µM]	-11%	3%[10 µM]
O=c1[nH]c(=S)n(CCC2=CCCCC2)c(O)c1/C=N/N1CCOCC1	6%[9.22 µM]	/	/	/	/	-3%[10 µM]
Cc1cc(C=C2C(=O)N(C)C(=S)N(C)C2=O)c(C)n1-c1cccnc1	33%	7%	11µM*	-4%	10µM*	9%[10 µM]
O=c1c2ccccc2nc(/C=C/c2cccnc2)n1Cc1ccccc1	3%[9.22 µM]	/	5µM*	-1%	/	15%[10 µM]
CP(=O)(O)C1=CCNCC1	/	-11%	7%	-5%	-14%	2%
O=C(COc1ccccc1)N1CCN(Cc2c[nH]c3ccccc23)CC1	16µM*	?	10%	1%	0%	-19%
CCN1CCN(P2(=O)C=C(c3ccccc3)OC(c3ccccc3)=C2)CC1	11%	6%	14µM*	-2%	-7%	-15%
Clc1ccc2c(c1)C(c1ccccc1Cl)=NCc1nnc(N3CCN(CCSc4ccccc4)CC3)n1-2	?	?	?	-3%	-9%	-64%
C=CC(=C)C	/	/	17%	/	2%	-14%
CN(C)c1ccc(C=C2C(=O)NC(=S)NC2=O)cc1[N+](=O)[O-]	5%	5%[46 µM]	11µM*	-5%	/	-45%
O=C(c1ccccc1)N1CCC2(CC1)OCCO2	4%[9.22 µM]	/	2%	/	/	8%[10 µM]
Cc1ccccc1C(O)(Cc1ccccc1)C1CN2CCC1CC2 (stereo not drawn)	-2%[9.22 µM]	12%	-3%	3%	1%	3.2µM*
Cc1ccc(C2SCC(=O)Nc3c2c(=O)[nH]n3C2CCOC(C)(C)C2)cc1 (stereo not drawn)	23%	-8%	5%	5%	-3%	17%[10 µM]
CSc1nc(N)c(N=Nc2ccc([As](=O)(O)O)cc2)c(=O)[nH]1	-14%[9.22 µM]	/	8.9µM*	/	/	1%[10 µM]
Cc1cc(C=O)c(C)n1CC1CCCO1 (stereo not drawn)	13%	0%	?	-1%	-11%	8%
